Data as given in PubChem BioAssay AID1259398 (Fisher Drug Discovery Resource Center, 2018).
Values joined by “and” are separate entries in the source; they are usually repeats but may differ in a detail not shown here. Identical values can stand only once. In all, about 290,000 compounds went through this assay and about 230 (0.079%) were called active. No stated cut-off is given here; in the data, active means inhibition above about 40%; inactive means the rest. What follows is part of a selection rich in actives, with near analogues and random picks from the rest. Some compounds were tested as several samples or in several runs, with calls that do not always agree.

Target: Cyclic GMP-AMP synthase (Homo sapiens) (UniProt Q8N884)
Sequence (Q8N884 whole entry, looked up): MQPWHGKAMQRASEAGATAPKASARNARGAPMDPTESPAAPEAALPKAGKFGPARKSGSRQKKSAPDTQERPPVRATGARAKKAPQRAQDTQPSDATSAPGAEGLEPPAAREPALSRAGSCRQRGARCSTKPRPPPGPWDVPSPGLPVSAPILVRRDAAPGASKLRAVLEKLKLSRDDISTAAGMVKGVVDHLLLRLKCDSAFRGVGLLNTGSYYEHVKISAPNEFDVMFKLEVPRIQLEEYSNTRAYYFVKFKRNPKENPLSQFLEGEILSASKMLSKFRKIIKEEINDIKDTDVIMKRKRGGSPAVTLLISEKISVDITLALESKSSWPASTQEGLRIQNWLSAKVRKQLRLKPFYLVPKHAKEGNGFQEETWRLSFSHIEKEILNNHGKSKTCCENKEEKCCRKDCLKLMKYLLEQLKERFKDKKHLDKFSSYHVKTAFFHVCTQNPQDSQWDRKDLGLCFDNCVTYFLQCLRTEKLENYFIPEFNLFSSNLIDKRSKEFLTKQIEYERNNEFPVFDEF
Assay: Biochemical Kinase-Glo luminescence primary assay, human cyclic GMP-AMP synthase inhibition (AID 1259398);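 further: 0% = vehicle reaction and 100% = reaction without DNA for no activity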
Details: recombinant h-cGAS, ATP depletion, at 12.5 µM, stronger effect = higher value

Compound	inhibition
COCC(=O)Nc1ccccc1C(=O)N1CC(C)CC(C)C1 (configuration not stated)	-11.9% (inactive)
CC1CCc2c(sc(NC(=O)c3cccs3)c2C(=O)Nc2ccc(Cl)cc2)C1 (configuration not stated)	-14.3% (inactive)
CCn1nc(C(=O)O)c2c1CCC(N(C)CCn1ccnc1C)C2 (configuration not stated)	-7.94% (inactive)
CC1CCCN(c2nn3c(C(=O)NCCN4CCCCCC4)cc(=O)nc3s2)C1 (configuration not stated)	-1.82% (inactive)
O=C(c1cn[nH]c1-c1ccc(F)cc1)N1CCN(S(=O)(=O)c2ccccc2)CC1	-8.02% (inactive)
Cc1[nH]c(/C=C2\C(=O)Nc3ccc(S(=O)(=O)Cc4c(Cl)cccc4Cl)cc32)c(C)c1C(=O)N1CCC[C@@H]1CN1CCCC1	63.1% (active)
COc1ccc(-c2nnc(SCC(=O)N/N=C\c3ccccn3)n2-c2ccccc2)cc1OC	1.79% (inactive)
CC(C(=O)N1CCCCCC1)N1CCCC(C(=O)Nc2ccccc2)C1 (configuration not stated)	-13.6% (inactive)
CCOC(=O)c1[nH]c(C)c(C(=O)C(C)N(CCOC)C(=O)Nc2c(C)cccc2C)c1C (configuration not stated)	-3.12% (inactive)
Fc1cc(F)cc(-c2cncc(COc3ccc(F)cc3F)c2)c1	1.15% (inactive)
N#Cc1ccsc1NC(=O)c1cc(Cl)c2c(c1)OCO2	0.691% (inactive)
O=C(c1cc(Cn2ccc3ccccc32)[nH]n1)N1CCCC1c1nccs1 (configuration not stated)	-1.07% (inactive)
O=C(NCCc1ccccc1)c1cc(NC(=O)C(c2ccccc2)c2ccccc2)ccc1N1CCCCC1	-3.47% (inactive)
COc1cn(CC(=O)NCc2ccc3c(c2)OCO3)c(CSc2ncccn2)cc1=O	-5.34% (inactive)
CC(C)n1nccc1NC(=O)CN(C)S(=O)(=O)c1ccc(Cl)s1	-6.6% (inactive)
CS(=O)(=O)c1ccc(Oc2ccc3sc(=O)oc3c2)c([N+](=O)[O-])c1	-8.14% (inactive)
Cc1c(C(=O)N2CCc3[nH]nc(-c4ccccc4)c3C2)[nH]c2c(F)cccc12	-6.74% (inactive)
C[N+](C)(CCCCCC[N+](C)(C)CCCN1C(=O)c2cccc3cccc(c23)C1=O)CCCN1C(=O)c2cccc3cccc(c23)C1=O	90.3% (active)
N#CCCN(CCC#N)Cn1c(=O)oc2cc(Br)ccc21	-6.19% (inactive)
Cn1c(CC2CCNCC2)nnc1SCc1noc(C2CCCO2)n1 (configuration not stated)	-3.73% (inactive)
CN1CCN(Cc2cc(F)ccc2-n2cccn2)CC1CCO (configuration not stated)	-8.61% (inactive)
O=C(Cc1csc(SCC(=O)c2ccccc2)n1)NCCC1=CCCCC1	7.3% (inactive)

Compound	inhibition
O=C(CCSCc1ccccn1)NCc1ccc(Br)s1	-8.25% (inactive)
Cc1ccc(Nc2nc(N3CCN(c4ccc(F)cc4)CC3)nc3nccnc23)c(C)c1	-2.31% (inactive)
COc1cccc(CN2CCC(C(=O)NC(c3cccc(OC)c3)c3ccccn3)CC2)c1 (configuration not stated)	-3.62% (inactive)
CC(C)CSc1nc2c(c(=O)n(C)c(=O)n2C)n1CC=Cc1ccccc1	-0.843% (inactive)
CCC(C(=O)N(CC(=O)N1CC(=O)N(c2cccc(Cl)c2C)C1)Cc1ccco1)c1ccccc1 (configuration not stated)	-7.01% (inactive)
COc1cc(=O)n(-c2ccccc2C)nc1C(=O)NC(c1ccccc1)c1ccccc1	-0.757% (inactive)
CCn1ncc(C(=O)N2CC[C@@H]3CN(S(C)(=O)=O)[C@@H]3C2)c1C	-7.55% (inactive)
O=C1CN(C(=O)C2CCCC2)CC(O)CN1Cc1cccc(F)c1 (configuration not stated)	11.5% (inactive)
COc1ccc2cnn(-c3cccc(Cl)c3)c(=O)c2c1OC	-0.243% (inactive)
Cc1ccnc2nc(C(=O)N3CCCC3CN3CCCC3)nn12 (configuration not stated)	-10.3% (inactive)
Cc1ccc(S(=O)(=O)NCc2ccc3c(c2)OCO3)c(C)c1C	-9.87% (inactive)
COc1nc(C)cc(C)c1CNC(=O)C(=O)N1CCc2ccccc21	4.25% (inactive)
CN(C)c1ccc(N2CC(=O)C(c3nc(-c4cccc(Cl)c4)cs3)C2=N)cc1 (configuration not stated)	148% (active)
CCCc1c(C(=O)NCc2cccnc2)cnn1-c1ccccc1C	-8.73% (inactive)
Cc1ncc(CN(C)CC2CCN(c3ccccc3)C2)[nH]1 (configuration not stated)	-4.21% (inactive)
CCOC(=O)c1sc(NC(=O)CCCl)c(C(=O)OCC)c1C	-5.41% (inactive)
CCc1nnc(CNc2cc(Cl)ccc2F)n1C	-5.8% (inactive)
CC(=O)Nc1ccccc1OS(=O)(=O)c1ccc(Br)cc1	0.158% (inactive) and 5.4% (inactive)
Cn1c(SCC(=O)N2CCN(c3ccccc3)CC2)nnc1C(F)(F)F	-6.17% (inactive)
CCc1cnc(COc2ccc(OC3CCCCNC3=O)cc2)o1 (configuration not stated)	-10.1% (inactive)
CC(NC(=O)c1ccc(Br)cc1F)C(=O)N1CCOCC1 (configuration not stated)	-5.97% (inactive)
COc1ccccc1OC1CCN(C(=O)CCC2(Cc3ccccc3)CCC(=O)N2)CC1 (configuration not stated)	-5.11% (inactive)

Compound	inhibition
CN1CCn2nc(C(=O)NC(c3ccccc3)c3ccco3)cc2C1 (configuration not stated)	-5.91% (inactive)
COc1ccc(CCN(Cc2ccc(C)s2)C(=O)CN(CC2CCCO2)S(=O)(=O)c2c(C)cc(C)cc2C)cc1OC (configuration not stated)	-7.86% (inactive)
Cc1ccc(/C=C/C(=O)N(C)C(C)c2cccc(S(N)(=O)=O)c2)o1 (configuration not stated)	-0.284% (inactive)
O=C(CCC1CCN(C(=O)c2cccc(-n3cccn3)c2)CC1)Nc1ccccc1	-9.6% (inactive)
Cc1cc(C)n(CC(=O)N2CC[C@@H]3CN(S(C)(=O)=O)[C@@H]3C2)n1	66.4% (active)
CCOC(=O)c1ccc(NC(=O)Cn2c(-c3nnc(C(C)C)o3)cc3ccccc32)cc1	-1.71% (inactive)
C=CCn1c(SCC(=O)c2cc(C)n(Cc3ccco3)c2C)nc2sc(C)c(C)c2c1=O	-4.88% (inactive)
Cc1cc(C)n(CC2CCN(C(=O)C3CCN(S(C)(=O)=O)CC3)CC2)n1	-9.09% (inactive)
O=C1NC(C(=O)N2Cc3cnc(-c4ccccc4)nc3C2)CO1 (configuration not stated)	-0.988% (inactive)
Cc1sc2ncn(CC(=O)O)c(=O)c2c1C	-2.86% (inactive)
O=C(c1cnc(-c2ccncc2)nc1)N1CCOC(CCCc2ccccc2)C1 (configuration not stated)	-8.45% (inactive)
Nc1ccc(NC(=S)NCc2ccco2)cc1[N+](=O)[O-]	-4.64% (inactive)
Cn1c(=O)[nH]c(=O)c2c1nc(N1CCN(Cc3ccccc3)CC1)n2Cc1cccc(Cl)c1	-7.67% (inactive)
CC(=O)c1[nH]c(C)c(C(=O)N2CCCCC2CCc2ccccn2)c1C (configuration not stated)	-5.8% (inactive)
Cc1cc(NC(=O)Cc2cccs2)n(-c2nc(-c3cccs3)cs2)n1	-2.04% (inactive)
O=C(NCCc1ccco1)c1ccc2c(c1)OCO2	1.62% (inactive)
C=CCNc1ccccc1C(=O)N1[C@@H]2CC[C@H]1CC(O)C2 (some centres not stated)	-2.12% (inactive)
CN(Cc1nc2ccccc2n1C)C(=O)[C@H]1CCCO1	-5.26% (inactive)
Nc1cc(-c2cccc(C(F)(F)F)c2)nn1-c1ccc(C(=O)NCc2ccc3c(c2)OCO3)cc1	-5.72% (inactive)
Cn1cnnc1Sc1ccc(Cl)cc1NC(=O)C1CCCCC1	-8.95% (inactive)
Cc1noc(C)c1CN1CCN2C=C(C(=O)NC3CCc4ccccc43)OC2=NC1=O (configuration not stated)	-7.38% (inactive)
CC(C)Nc1ccc(C(=O)N[C@H](C)C(C)(C)C)cn1	-9.34% (inactive)

Compound	inhibition
Cc1ccc(NC(=O)C2C(C=C(Cl)Cl)C2(C)C)cc1 (configuration not stated)	-4.28% (inactive)
CCOC(=NCc1ccccc1)NC(=O)c1cccc(C(F)(F)F)c1	-4.46% (inactive)
COc1ccccc1OC1CN(Cc2cc(C)[nH]n2)C1	-4.73% (inactive)
Cc1cccc(C2SCC(=O)N2CC(=O)NCc2ccncc2)c1 (configuration not stated)	-4.08% (inactive)
COc1cc(S(=O)(=O)Nc2c(F)cccc2F)cc(C(=O)O)c1OC	9.01% (inactive)
N#CC1C(=N)SC(=N)C(C#N)C1c1ccnc2ccccc12 (configuration not stated)	-1.27% (inactive)
O=C(OCC(=O)N1CCCC1c1ccc(Cl)c(Cl)c1)C1CCOC1 (configuration not stated)	-2.27% (inactive)
Oc1c(Cl)cc(Cl)c(Cl)c1Cc1c(O)c(Cl)cc(Cl)c1Cl	84.9% (active) and 0.133% (inactive)
O=C(c1cc(Cl)c2nc3ccccn3c(=O)c2c1)c1cc(F)ccc1O	-5.02% (inactive)
Cc1ccc(CN(Cc2nc3cc(C)ccc3o2)C(=O)CC(C)C)cc1	-3.11% (inactive)
CCOc1ccc(N2CCN(C(=O)CCc3ccccc3)C(C)C2=O)cc1 (configuration not stated)	-2.37% (inactive)
COCCNC(=O)Cn1nc2c(c1NC(=O)Cc1ccc(F)cc1)CSC2	-6.17% (inactive)
CCCCC(=O)N(C)c1c(C)nc2ccc(C(=O)NCCCN3CCCC3=O)cn12	-4.09% (inactive)
COc1cccc(-c2nc(OCc3ccc(F)cc3)nn2-c2cccc(NC(=O)C3CCC3)c2)c1	-6.9% (inactive)
CCC1CSC(=Nc2ccc(Cl)cc2)N1C(=O)c1ccc(C)nc1 (configuration not stated)	-0.466% (inactive)
Cc1n[nH]c(=O)c2c(NC(=O)CSc3nnc(C)n3C3CC3)oc(C)c12	-6.69% (inactive)
O=C(CCNC(=O)C1CC2(CCNCC2)CN1)Nc1nccs1 (configuration not stated)	-7.06% (inactive)
O=C(O)C=Cc1ccc(Br)s1	-0.785% (inactive)
CC(=O)N(c1ccccc1)C1C=C(Nc2ccccc2)C(=O)C1 (configuration not stated)	-10.4% (inactive)
O=C(c1cc(-c2ccccc2F)on1)N1CCc2ccc(O)cc2C1	-0.786% (inactive)
CC(C)CN(CC(C)C)C(=O)c1cccnc1Nc1cccc(C(F)(F)F)c1	-2.78% (inactive)
